Compound activity deposited in PubChem BioAssay by The Scripps Research Institute Molecular Screening Center.
TTR transcr act: activators of transthyretin transcription; SH-SY5Y TTR promoter Gaussia luciferase, luminescence; 100% = recombinant luciferase protein wells; activation, % at 16.7 µM; actives 1.3% (n = 92,000); AID 1117267;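 active = activation above the mean of all tested compounds plus 3 SD, cut at about 9.5% in these data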;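 note: cells exposed to compounds for one day before reading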
HuH7 TTR inh: decreases TTR transcription in HuH7 cells in activator counter-screen | actives 4% (n = 1,100) | AID 1117279 | HuH7 TTR promoter-Gaussia luciferase reporter, luminescence | inhibition, % at 16.7 µM | shares compounds with TTR transcr act;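 active = average inhibition above the solvent-only control wells' mean plus 3 SD, cut at about 15% in these data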;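 note: inhibitors lower well luminescence so higher value means more inhibition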
TTR act confirm: human TTR transcription activation, confirmation; SHSY5Y TTR promoter Gaussia luciferase, luminescence; 100% = purified Lucia enzyme wells, no cells; 1,100 tested, under 10 active; activation, % at 16.7 µM; AID 1117280; shares compounds with TTR transcr act;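 active = mean activation above a set limit taken from the earlier primary screen, cut at about 11% in these data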
Each line names hits and unclear results; the compound was inactive in the other large screens (follow-up assays come after a bar, where shown). The entries come from a sample that favours hits as a whole.

C/C(=N\NC(=O)CSc1nc(C)cc(C)n1)c1cccs1	none
COc1ccc2c(c1)C[C@@H]1CC(C)(C)CN1S2(=O)=O	none
CCOCCCNC(=O)CCNC(=O)c1cc(OC)c(OC)c(OC)c1	none
CC(C)[C@H](NC(=O)OCc1ccccc1)C(=O)N[C@@H](Cc1ccccc1)C1(O)CN(C)C(C(=O)NCc2ccccn2)CO1 (stereo not given in full)	none
CCOC(=O)C1=C(CS(=O)(=O)c2ccccc2)NC(=O)NC1c1ccccc1 (stereo not given)	none
CC(=O)NCC(=O)N(Cc1ccco1)C1(C(=O)NC2CCCCC2)CCCCC1	none
COC(=O)[C@@H]1N=C(c2ccc(OC)cc2)O[C@]12C(=O)N(Cc1cn(Cc3ccccc3)nn1)c1cccc(Cl)c12	none
CC(=O)c1ccc(NC(=O)Cn2nc(C)cc2C)cc1	TTR transcr act 10
O=S1(=O)c2c(cccc2N2CC[C@H](O)C2)OCCCN1C1CC1	none
Cc1cc(NC(=O)CCC(=O)N(Cc2ccco2)C2(C(=O)NC3CCCC3)CCCCC2C)no1 (stereo not given)	none
Cc1ccc(-c2[nH]c(-c3ccc(C(=O)O)cc3)nc2-c2ccccc2)cc1	TTR transcr act 12 | HuH7 TTR inh inactive | TTR act confirm inactive
CCOc1ccc(NC(=O)C2CCCN(C(=O)NCc3ccccc3)C2)cc1 (stereo not given)	TTR transcr act 11
CC1=NN(Cc2ccccc2)C(=O)C1	none
CCCC1CCC2(CCCN2CCOC(=S)NCc2cccc(C)c2)CC1 (stereo not given)	none
Cc1ccc(S(=O)(=O)NC[C@@H]2C[C@H](c3ccccc3)ON2S(=O)(=O)c2ccc(C)cc2)cc1	TTR transcr act 10.1 | HuH7 TTR inh inactive | TTR act confirm inactive
O=C(N/N=C/C=C/c1ccccc1)c1cc(C2CC2)[nH]n1	none
CCOC(=O)[C@@]12CCC3=C1N(CCC3)C(=O)[C@H](CC(=O)NCc1ccc(C)o1)C2	none
COc1ccccc1CNC(=O)C[C@@H]1C[C@H]2c3cc(NC(=O)c4ccc5c(c4)OCO5)ccc3O[C@H]2[C@@H](CO)O1	none
Cc1ccc(-c2nc3ncccn3c2NC(=O)c2ccccc2)cc1	none
COc1ccc(Sc2nnc(-c3ccccc3)cc2C#N)cc1	TTR transcr act 10 | HuH7 TTR inh inactive | TTR act confirm inactive
CCOC(=O)[C@@]12CCC3=C1N(CCC3)C(=O)[C@H](CC(=O)NCCCN1CCCC1=O)C2	none
CCCn1c(=O)c2c(nc3n2CC(C)CN3Cc2ccccc2)n(C)c1=O (stereo not given)	none
CCCn1c(=O)c(C(=O)NCc2ccccc2)c(O)c2ccccc21	none
CCS(=O)(=O)Nc1ccc2c(c1)C(=O)N(C)[C@@H]1CC[C@H](CC(=O)N3CCCCC3)O[C@H]1CO2	none
COc1ccc(C(=O)NCCCN(C)CCCNC(=O)c2ccc(OC)cc2)cc1	none
C#CCN1CC(N(C)CCO)CS1(=O)=O (stereo not given)	none
Fc1ccc(F)c(Cn2ccc3ccc(-c4ccc5ccn(Cc6cc(F)ccc6F)c5c4)cc32)c1	none
CN(C)S(=O)(=O)c1cccc(C(=O)Nc2cc(S(=O)(=O)N3CCOCC3)ccc2N2CCCC2)c1	none
O=C(Nc1c(-c2ccc(F)c(F)c2)nc2ncccn12)C1CC1	none
CCCC1CCC2(CCCN2CCOC(=O)Nc2ccc(OC)cc2)CC1 (stereo not given)	none
O=C(COC(=O)CCSc1ccccc1Cl)Nc1ccc(F)cc1F	TTR transcr act 10.0 | HuH7 TTR inh inactive | TTR act confirm inactive
Cc1ccc2cccc(OCC(=O)N(C)CC(=O)Nc3ccc(F)cc3)c2n1	none
O=C(NCCN1CCOCC1)c1cc(-c2ccc(F)cc2)on1	none
CCC(C(=O)NC1CCCC1)n1c(-c2ccccn2)nc2ccccc21 (stereo not given)	none
CC(C)C[C@H](NC1(C(=O)NC2CCCCC2)CCC1)C(=O)NCC(c1ccccc1)c1ccccc1	none
CCN(CC)C(=O)O[C@H]1CC[C@@]23CCCN2C(=O)CCC[C@H]3C1	none
Cc1ccc(S(=O)(=O)n2ccc(-c3cccc(OCc4c(F)cccc4Cl)c3)n2)cc1	none
C=Cn1cc(CNC[C@H]2O[C@@H](n3cc(C)c(=O)[nH]c3=O)C[C@@H]2O)c(C)n1	TTR transcr act 11.4 | HuH7 TTR inh inactive | TTR act confirm inactive
C[C@H]1[C@@H](NCc2cccs2)CC[C@@]23CCCN2C(=O)CCC[C@@H]13	none
CC1(C)CC(=O)C=C(c2ccc(CO)cc2)C1=O	none
CCC(=O)N1CCc2cc(S(=O)(=O)CCC(=O)N3CCN(c4ccc(F)cc4)CC3)ccc21	none
C[C@@H]1CCCCO[C@@H](CN(C)S(=O)(=O)c2ccc(F)cc2)[C@@H](C)CN([C@H](C)CO)C(=O)c2cc(N(C)C)ccc2O1	none
